Here are results for 16 compounds from PubChem BioAssay (NCATS).

Inconclusive results are not listed. Calls of active or inactive are those of the source. Calls come from the whole dose curve; as a rule, active = well fitted curve in the direction sought with a large enough effect; inconclusive = small, poorly fitted or top-dose-only effect, or another doubt; inactive = no such curve, though single readings can be large; an effect the other way counts as inactive or inconclusive.

The nature of test [1]: S16 Schwann cell PMP22 intronic element firefly luciferase assay (AID 624032). Note: nearly all actives have a fitted effect of over 30% in size. In short, it runs like this: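 Rat S16 Schwann cells stably carrying a PMP22 intronic element-driven Fluc reporter were seeded overnight, then exposed to compounds for 24 h at 37 °C. Luminescence was normalized to PTC124 (positive control) and DMSO (0% activity).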
The test system of test [2] is 3D7. Description: qHTS profiling for inhibitors of Plasmodium falciparum proliferation (AID 504749). Note: nearly all actives have a fitted effect of over 60% in size. Particulars: P. falciparum in erythrocytes, SYBR Green DNA, 72 h; series mostly up to 28.7 µM. An outline of the steps:
(§1)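 Quantitative HTS: compounds pinned into medium, infected erythrocytes added (0.3% parasitemia, 2.5% hematocrit), 72 h culture at 37 C under 5% CO2. Saponin/Triton lysis with SYBR Green I, overnight RT, then fluorescence read.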
On the technique in general: In qHTS, concentration-response curves come from the screen itself.

Test [3] has as its system 7G8. The test is described as above. The conditions noted are these: P. falciparum in erythrocytes, SYBR Green DNA, 72 h; series mostly up to 28.7 µM. An outline of the steps:
as §1

Test [4] relates to ATS95. The test is described as above. Particulars: P. falciparum in erythrocytes, SYBR Green DNA, 72 h; series mostly up to 28.7 µM. An outline of the steps:
as §1

The subject of test [5] is C2A. The test is described as above. The conditions noted are these: P. falciparum in erythrocytes, SYBR Green DNA, 72 h; series mostly up to 28.7 µM. In short, it runs like this: as §1
The test system of test [6] is CP191. The test is described as above. Particulars: P. falciparum in erythrocytes, SYBR Green DNA, 72 h; series mostly up to 28.7 µM. In short, it runs like this: as §1
For test [7], the system named is CP217. The test is described as above. Particulars: P. falciparum in erythrocytes, SYBR Green DNA, 72 h; series mostly up to 28.7 µM. An outline of the steps: as §1
In test [8] the test system is CP250. Described as above. Particulars: P. falciparum in erythrocytes, SYBR Green DNA, 72 h; series mostly up to 28.7 µM. In short, it runs like this: as §1
In test [9] the test system is CP260. The description is as above. The conditions noted are these: P. falciparum in erythrocytes, SYBR Green DNA, 72 h; series mostly up to 28.7 µM. In short, it runs like this:
as §1

The subject of test [10] is CP335. The test is described as above. Particulars: P. falciparum in erythrocytes, SYBR Green DNA, 72 h; series mostly up to 28.7 µM. In short, it runs like this: as §1
Test [11] deals with DIV14. Described as above. Particulars: P. falciparum in erythrocytes, SYBR Green DNA, 72 h; series mostly up to 28.7 µM. In short, it runs like this:
as §1

The subject of test [12] is DIV17. The test is described as above. Particulars: P. falciparum in erythrocytes, SYBR Green DNA, 72 h; series mostly up to 28.7 µM. An outline of the steps: as §1
For test [13], the system named is DIV30. Described as above. Particulars: P. falciparum in erythrocytes, SYBR Green DNA, 72 h; series mostly up to 28.7 µM. In short, it runs like this:
as §1

For test [14], the system named is P94_40. The test is described as above. The conditions noted are these: P. falciparum in erythrocytes, SYBR Green DNA, 72 h; series mostly up to 28.7 µM. An outline of the steps:
as §1

The subject of test [15] is PAD. Described as above. The conditions noted are these: P. falciparum in erythrocytes, SYBR Green DNA, 72 h; series mostly up to 28.7 µM. An outline of the steps:
as §1

Test [16] has as its system PC26. The test is described as above. Particulars: P. falciparum in erythrocytes, SYBR Green DNA, 72 h; series mostly up to 28.7 µM. In short, it runs like this:
as §1

In test [17] the test system is SC27B. Described as above. The conditions noted are these: P. falciparum in erythrocytes, SYBR Green DNA, 72 h; series mostly up to 28.7 µM. An outline of the steps: as §1
Test [18] concerns TAB113. The description is as above. Particulars: P. falciparum in erythrocytes, SYBR Green DNA, 72 h; series mostly up to 28.7 µM. In short, it runs like this: as §1
Test [19] concerns TAB165. The test is described as above. The conditions noted are these: P. falciparum in erythrocytes, SYBR Green DNA, 72 h; series mostly up to 28.7 µM. An outline of the steps:
as §1

Test [20] deals with DFO2036. The test is described as above. Particulars: P. falciparum in erythrocytes, SYBR Green DNA, 72 h; series mostly up to 28.7 µM. In short, it runs like this:
as §1
Potency is the fitted concentration of half-maximal effect.

`CCC(C(=O)C(C)C(O)C(C)CCc1ccc(C)c(O)c1C(=O)O)C1OC(CC)(C2CC[C@@](O)(CC)C(C)O2)CC1C` (stereo not given in full): the Potency in test [1] was 1.81 µM (active); in test [2] it was 0.447 µM (active); in [3], 0.501 µM (active); in test [4], 0.891 µM (active); in test [5], 0.794 µM (active); in test [6] it was 0.708 µM (active). The Potency in test [7] is 1 µM (active); in test [8], 1 µM (active); in test [9] it was 0.631 µM (active); in test [10], 0.426 µM (active); in test [11], 0.953 µM (active); in test [12], 0.849 µM (active). The Potency in [13] was 0.601 µM (active); in test [14], 0.316 µM (active); in test [15], 1.26 µM (active); in test [16] it was 0.849 µM (active); in test [17] it was 0.447 µM (active); in test [18] it was 0.891 µM (active). For the same compound, the Potency in test [19] was 0.355 µM (active).

With `CC(=O)CC(c1ccccc1)C1C(=O)Oc2ccccc2C1=O` (stereo not given), the Potency result in [1], in [2], in test [3], in [5], in test [6] and in [7] was “inactive” each time. Moreover, the Potency result in test [8], in test [9], in [10], in test [20], in test [11] and in [12] was “inactive” throughout. Besides, the Potency result in test [13], in test [14], in test [15], in test [16], in test [17] and in [18] was “inactive” throughout. The Potency result in [19] is “inactive”.

Consider `Nc1nc2[nH]cc(CCc3ccc(C(=O)NC(CCC(=O)O)C(=O)O)cc3)c2c(=O)[nH]1` (stereo not given), for which the Potency result in [1] was “inactive”. Further, the Potency in test [2] was 8.91 µM (active); in [3], 3.98 µM (active); in test [5] it was 0.316 µM (active); in test [6], 0.158 µM (active); in test [7], 0.0562 µM (active); in [8] it was 0.251 µM (active). Moreover, the Potency is 0.126 µM (active) in test [9]; 0.135 µM (active) in test [10]; 0.0631 µM (active) in test [20]; 0.224 µM (active) in test [15]; 7.94 µM (active) in [19].

Take `NC(C(=O)O)C(O)c1ccc(O)c(O)c1` (stereo not given): the Potency result in test [1] is “inactive”. Moreover, the Potency in [2] was 8.91 µM (active).

As for `C=C1/C(=C\C=C2/CCC[C@]3(C)[C@@H]([C@H](C)/C=C/[C@@H](O)C4CC4)CC[C@@H]23)C[C@@H](O)C[C@@H]1O`, the Potency in test [1] is 10.2 µM (active). For the same compound, the Potency result in test [2], in test [4], in test [5], in test [6], in test [7] and in [10] was “inactive” throughout. The Potency result in [11], in test [12], in test [13], in test [15], in [16] and in test [17] was “inactive” each time. Also, in test [18], the Potency result is “inactive”.

On to `O=C1Oc2ccccc2C(=O)C1C(CC(O)c1ccc(-c2ccc(Br)cc2)cc1)c1ccccc1` (stereo not given), for which the figures for the Potency in [1] and in test [3] were 36.1 µM (active) and 12.6 µM (active), respectively. In addition, the Potency entry in test [2], in test [4], in test [6], in test [7], in test [9] and in test [13] was “inactive” in each case. For the same compound, the Potency entry in test [14], in [16], in [17], in [18] and in test [19] was “inactive” each time.

Turning to `Cc1cnc(NC(=O)C2C(=O)c3ccccc3S(=O)(=O)N2C)s1` (stereo not given), the Potency entry in test [1], in [2], in test [4], in [5], in [6] and in [7] was “inactive” each time. The Potency result in [8], in test [9], in test [10], in [20], in test [11] and in [12] was “inactive” each time. Besides, the Potency entry in test [13], in test [14], in test [15], in test [16], in test [17] and in test [18] was “inactive” in each case.

Consider `CN(C)CC[C@@](O)(c1ccccc1)c1ccccc1Cl`, for which, in test [1], the Potency entry was “inactive”. Besides, the Potency is 3.55 µM (active) in [3]; 11.2 µM (active) in test [4]; 12.6 µM (active) in test [7]; 10 µM (active) in test [9]; 7.57 µM (active) in test [10]; 6.75 µM (active) in [11]. In addition, the Potency was 6.75 µM (active) in test [12]; 10.7 µM (active) in test [13]; 6.31 µM (active) in test [14]; 11.2 µM (active) in [15]; 7.57 µM (active) in [16]; 5.62 µM (active) in test [17]. The figures for the Potency in test [18] and in test [19] were 11.2 µM (active) and 6.31 µM (active), respectively.

Regarding `CC1OC(OC2C(O)CC(OC3C(O)CC(OC4CCC5(C)C(CCC6C5CCC5(C)C(C7=CC(=O)OC7)CCC65O)C4)OC3C)OC2C)CC(O)C1O` (stereo not given), the Potency in test [3] was 12.6 µM (active). Also, the Potency entry in [5], in [6], in test [7], in test [8], in [9] and in test [20] was “inactive” in each case. Besides, the Potency result in test [13], in test [14], in test [15], in [17], in test [18] and in [19] was “inactive” in each case.

Take `Cc1cc(O)c2c(c1)OC1(C)CCC3C(C)(C)CCCC34COC2C14` (stereo not given): the Potency in test [1] was 28.7 µM (active); in test [3], 8.91 µM (active); in test [11] it was 8.49 µM (active); in [12], 15.1 µM (active); in [18] it was 8.91 µM (active). Also, the Potency result in test [5] and in test [9] was “inactive” throughout.

As to `CCOc1ccccc1O[C@@H](c1ccccc1)[C@@H]1CNCCO1`, the Potency result in test [1], in [8] and in test [20] was “inactive” each time. Also, the Potency in test [3] is 5.01 µM (active); in [11], 1.69 µM (active); in test [12] it was 1.9 µM (active); in test [13] it was 6.75 µM (active); in test [19], 10 µM (active).

For the compound `C=C1C(n2cnc3c(=O)[nH]c(N)nc32)C[C@H](O)[C@H]1CO` (stereo not given in full), the Potency entry in test [1], in [5], in [6], in [7], in [20] and in test [13] was “inactive” throughout. Further, the Potency entry in [14], in [15], in test [17], in test [18] and in [19] was “inactive” each time. Moreover, the Potency in test [3] is 12.6 µM (active).

As to `C=C1CC[C@H](O)C/C1=C/C=C1\CCC[C@]2(C)[C@@H]([C@H](C)CCCC(C)(C)O)CC[C@@H]12`, the Potency was 10 µM (active) in test [3], 15.1 µM (active) in [12], 9.53 µM (active) in test [13] and 12.6 µM (active) in test [19].

Take `C#C[C@@]1(O)CC[C@@H]2[C@H]3CCC4=C/C(=N\O)CC[C@H]4[C@@H]3CC[C@]21CC`: the Potency result in test [2], in [4], in test [5], in test [6], in [7] and in test [8] was “inactive” throughout. Moreover, the Potency entry in test [9], in test [10], in [20], in test [11], in test [12] and in test [13] was “inactive” each time. Besides, the Potency entry in test [14], in test [15], in test [16], in test [17], in test [18] and in test [19] was “inactive” in each case.

Turning to `C#C[C@]1(O)CC[C@H]2[C@H]3[C@H](CC[C@@]21C)C1=C(CC(=O)CC1)C[C@@H]3C`, the Potency result in test [2], in test [4], in test [5], in test [6], in test [7] and in test [8] was “inactive” throughout. The Potency result in [9], in test [10], in test [20], in [11], in [14] and in [15] was “inactive” throughout. For the same compound, the Potency entry in test [16], in test [17], in [18] and in [19] was “inactive” in each case.

For the compound `CC1=C[C@@H](O)CC(C)(C)[C@@H]1/C=C/C(C)=C/C=C/C(C)=C/C=C/C=C(C)/C=C/C=C(C)/C=C/C1=C(C)C[C@H](O)CC1(C)C`, the Potency in test [2] is 10 µM (active); in test [3] it was 10 µM (active); in test [11], 12 µM (active). Besides, the Potency entry in [6] and in [8] was “inactive” throughout.
